The text below walks through data of the antibiotic and cytotoxicity screens of Wong et al. (2023).

Screen size: about 39,000 compounds; about 3,300 (8.5%) were called active. The sample as a whole holds a higher share of actives than the screen did.

This test has as its system HepG2. Put plainly: cytotoxicity call (relative viability < 0.9). To be noted: 10 µM.
With `C[C@@H]1CN([C@@H](C)CO)C(=O)c2cccc(NC(=O)Nc3ccc4c(c3)OCO4)c2O[C@H]1CN(C)S(=O)(=O)c1cn(C)cn1`, the cytotoxicity call was “inactive”. The same measure for `C[C@@H]1CN([C@H](C)CO)C(=O)c2cc(NS(=O)(=O)c3cccs3)ccc2O[C@@H]1CN(C)Cc1ccncc1`: “inactive”.

In the case of `C[C@H](CO)N1C[C@H](C)[C@H](CN(C)S(=O)(=O)c2ccc(F)cc2)OCCCC[C@H](C)Oc2ccc(NC(=O)c3ccccc3)cc2C1=O`, the cytotoxicity call was “inactive”. With `CC(C)NC(=O)Nc1ccc2c(c1)CC(=O)N([C@H](C)CO)C[C@@H](C)[C@H](CN(C)Cc1ccc(C(=O)O)cc1)O2` the entry was “inactive”; with `COc1ccc(CN(C)C[C@H]2Oc3ccc(NS(C)(=O)=O)cc3CC(=O)N([C@H](C)CO)C[C@@H]2C)cc1`, “inactive”; with `CN(C)CC(=O)N[C@@H]1CC[C@H](CCNC(=O)C2CC2)O[C@@H]1CO`, “inactive”. With `C[C@@H]1CN([C@@H](C)CO)C(=O)Cc2cc(NC(=O)Cn3cnnn3)ccc2O[C@@H]1CN(C)S(=O)(=O)c1ccc(F)cc1` the entry was “inactive”; with `COCC#Cc1ccc2c(c1)O[C@H](CN(C)C(=O)Nc1ccccc1F)[C@H](C)CN([C@@H](C)CO)S2(=O)=O`, “inactive”; with `COc1ccc(S(=O)(=O)Nc2cccc3c2O[C@@H](CN(C)S(=O)(=O)c2cccs2)[C@@H](C)CN([C@H](C)CO)C3=O)cc1`, “inactive”. With `C[C@@H]1CN([C@@H](C)CO)C(=O)c2cc(NS(=O)(=O)c3ccc(Cl)cc3)ccc2O[C@@H](C)CCCCO[C@@H]1CN(C)C(=O)Cc1ccccc1` the entry was “inactive”.

As for `O=C(N[C@@H](c1ccc(-c2ccccc2)cc1)c1cnccn1)C1CCN(CCCOc2ccccc2)CC1`, the cytotoxicity call is “active”. Turning to `COc1ccc(NC(=O)N(C)C[C@@H]2Oc3ncc(C#CC(C)C)cc3C(=O)N([C@@H](C)CO)C[C@@H]2C)cc1`, the cytotoxicity call was “inactive”. With `CC(=O)NCCCC[C@@H]1NC(=O)[C@@H]2C[C@H](C(=O)NCCCCCNC(=O)CS)[C@H](c3cccc(OCCO)c3)N2C1=O`, the cytotoxicity call is “inactive”. With `COc1ccc(CNC(=O)C[C@H]2C[C@@H]3c4cc(NS(=O)(=O)c5ccc(F)cc5)ccc4O[C@@H]3[C@H](CO)O2)cc1` the entry was “inactive”. With `COc1ccc([Si](C)(C)[C@@H]2[C@@H](CCO)O[C@]3(C(=O)N(Cc4ccc(N5C(=O)c6ccccc6Oc6ccccc65)cc4)c4ccccc43)[C@H]2C)cc1` the entry was “active”; with `C=CCC[C@H](Cc1ccc(F)cc1)C(=O)OC[C@H](Cc1c[nH]c2ccccc12)NC(=O)[C@@H](CC=C)CC(=O)N[C@@H](CO)Cc1ccccc1`, “active”; with `COc1cccc(NC(=O)N(C)C[C@@H]2Oc3cc(C#CC4(O)CCCC4)ccc3S(=O)(=O)N([C@@H](C)CO)C[C@@H]2C)c1`, “inactive”.

With `COc1ccc(S(=O)(=O)N(C)C[C@H]2Oc3ncc(C#CC4(O)CCCC4)cc3C(=O)N([C@@H](C)CO)C[C@H]2C)cc1`, the cytotoxicity call is “inactive”. The same measure for `C[C@@H]1CN([C@@H](C)CO)C(=O)c2cc(NC(=O)CCC(F)(F)F)ccc2O[C@@H](C)CCCCO[C@@H]1CN(C)Cc1ccc(C(=O)O)cc1`: “inactive”; for `C[C@H]1CN([C@@H](C)CO)C(=O)c2cccc(NC(=O)c3ccc(-c4nccs4)cc3)c2O[C@H]1CN(C)Cc1ccc(C(F)(F)F)cc1`: “inactive”; for `C[C@@H]1CCCCO[C@@H](CN(C)Cc2ccc(C(=O)O)cc2)[C@@H](C)CN([C@H](C)CO)C(=O)c2cc(NC(=O)Nc3cccc4ccccc34)ccc2O1`: “inactive”. With `C[C@@H]1CN([C@H](C)CO)C(=O)c2cc(NC(=O)NC3CCCCC3)ccc2O[C@@H](C)CCCCO[C@@H]1CN(C)Cc1ccc(C(F)(F)F)cc1` the entry was “inactive”; with `Cc1noc(C)c1S(=O)(=O)Nc1ccc2c(c1)C(=O)N([C@H](C)CO)C[C@@H](C)[C@@H](CN(C)Cc1ccc(C(=O)O)cc1)O2`, “inactive”; with `COc1ccc(S(=O)(=O)Nc2ccc3c(c2)C(=O)N([C@H](C)CO)C[C@@H](C)[C@H](CN(C)C(=O)Nc2cccc4ccccc24)OCCCC[C@@H](C)O3)cc1`, “inactive”. In the case of `COc1ccc(CN(C)C[C@@H]2Oc3c(NS(=O)(=O)c4cn(C)cn4)cccc3C(=O)N([C@H](C)CO)C[C@@H]2C)cc1`, the cytotoxicity call is “inactive”. The same measure for `C[C@H]1CN([C@@H](C)CO)C(=O)c2cc(NC(=O)C3CCCCC3)ccc2O[C@@H]1CN(C)Cc1ccc(Oc2ccccc2)cc1`: “inactive”. The same measure for `Cc1ccc(S(=O)(=O)Nc2ccc3c(c2)C(=O)N([C@H](C)CO)C[C@H](C)[C@H](CN(C)Cc2ccc(Cl)c(Cl)c2)O3)cc1`: “active”; for `C[C@@H]1CN([C@H](C)CO)C(=O)Cc2cc(NS(=O)(=O)c3ccc(F)cc3)ccc2O[C@@H]1CN(C)S(=O)(=O)c1cn(C)cn1`: “inactive”; for `CO[C@H]1CN(C)C(=O)c2ccc(NS(=O)(=O)CC(F)(F)F)cc2OC[C@H](C)N(C(=O)NC(C)C)C[C@@H]1C`: “inactive”.

With `COc1ccc([Si](C)(C)[C@@H]2[C@@H](CCO)O[C@]3(C(=O)N(Cc4ccccc4)c4ccc(N5C(=O)c6ccccc6Oc6ccccc65)cc43)[C@H]2C)cc1`, the cytotoxicity call was “inactive”. The same measure for `O=C(N/N=C/[C@H](O)[C@H](O)[C@@H](O)[C@@H](O)CO)c1ccccc1O`: “active”; for `C[C@@H]1CN([C@@H](C)CO)C(=O)c2cccc(NC(=O)Nc3ccc(C(F)(F)F)cc3)c2O[C@H]1CN(C)Cc1ccc(C(=O)Nc2ccccc2N)cc1`: “active”; for `C[C@@H]1CCCCO[C@H](CN(C)Cc2ccc(Cl)c(Cl)c2)[C@H](C)CN([C@@H](C)CO)C(=O)c2cc(NC(=O)Nc3ccccc3)ccc2O1`: “active”. The same measure for `C[C@H](CO)N1C[C@H](C)[C@H](CN(C)S(=O)(=O)c2cn(C)cn2)Oc2ncc(-c3ccccc3)cc2C1=O`: “inactive”. `O=C(O)C=CC(=O)O.OCCOCCN1CCN(C2=Nc3ccccc3Sc3ccccc32)CC1`: the cytotoxicity call is “inactive”. The same measure for `COC(=O)[C@@H](N)c1cccc(OC)c1`: “inactive”; for `C[C@@H]1CN([C@@H](C)CO)C(=O)c2c(c3ccccc3n2C)-c2ccccc2CO[C@@H]1CN(C)Cc1ccc(Cl)c(Cl)c1`: “inactive”; for `C[C@H]1CN([C@@H](C)CO)C(=O)c2cccc(NC(=O)c3nc4ccccc4s3)c2O[C@H]1CN(C)C(=O)Nc1ccc(C(F)(F)F)cc1`: “active”. With `COc1ccccc1CN1C(=O)c2ccccc2[C@](Cc2ccccc2I)(C(=O)NCCCN(C)C)[C@@H]1c1ccc(CO)cc1` the entry was “active”.

For the molecule `C[C@]12C(=O)N(CCC(=O)O)C(=O)[C@H]1[C@@H]1C=C[C@@H]2C1`, the cytotoxicity call is “inactive”.

Take `C[C@H]1CN([C@@H](C)CO)C(=O)Cc2cc(NC(=O)Nc3ccc(C(F)(F)F)cc3)ccc2O[C@@H]1CN(C)Cc1ccc2c(c1)OCO2`: the cytotoxicity call was “inactive”. For the molecule `O=C(O)c1cc2ccc(O)c(=O)c-2c(O)c(O)c1`, the cytotoxicity call was “inactive”.
